# Targets with a hit are over-represented here; the source holds about 7,900 in all. About 0.6% of all pairs of compound and target were hits. Values without a mark were called inactive.
# Key:
# Assay in all cases: log2 fold change, soluble protein after heating vs DMSO (PISA); higher = thermal stabilisation; K562 cells, 10 uM, 30 min; active = over 0.2 and 3.5 SD of the protein, either way, in both replicates (recomputed)
# bafetinib = compound: Cc1ccc(NC(=O)c2ccc(CN3CC[C@H](N(C)C)C3)c(C(F)(F)F)c2)cc1Nc1nccc(-c2cncnc2)n1 [bafetinib]
# Procedure, shortened: (§1)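 Soluble protein was defined as the supernatant after 21,000xg for 90 min. It came from K562 cells at 2×10^6 cells/mL given 10 μM compound for 30 min, heated in aliquots for 3 min across 48°C-58°C, pooled, and extracted in PBS with 0.5% NP-40 at 4°C, and was quantified by TMTpro 16plex LC-MS/MS with equalised channel sums. Thermal stability against control samples, from duplicates, is reported as log2 fold change.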
# [1] = compound: Cc1cccc(CC(=O)N2CCc3c2ccc(-c2cn(C)c4ncnc(N)c24)c3F)n1
# Procedure, shortened: as §1
# nilotinib = compound: Cc1cn(-c2cc(NC(=O)c3ccc(C)c(Nc4nccc(-c5cccnc5)n4)c3)cc(C(F)(F)F)c2)cn1 [nilotinib]
# Procedure, shortened: as §1
# [2] = compound: Cc1nc(Nc2n[nH]c3c2CN(C(=O)N[C@H](CN(C)C)c2ccccc2)C3(C)C)c2sccc2n1
# Procedure, shortened: as §1
# dasatinib = compound: Cc1nc(Nc2ncc(C(=O)Nc3c(C)cccc3Cl)s2)cc(N2CCN(CCO)CC2)n1 [dasatinib]
# Procedure, shortened: as §1
# [3] = compound: Cc1ncc(-c2ccnc(Nc3ccc(S(C)(=O)=O)cc3)n2)n1C(C)C
# Procedure, shortened: as §1
# [4] = compound: Cn1cc(-c2ccc3c(c2)CCN3C(=O)Cc2cccc(C(F)(F)F)c2)c2c(N)ncnc21
# Procedure, shortened: as §1
# [5] = compound: Cn1cc(-c2ccc3nnc(C(F)(F)c4ccc5ncccc5c4)n3n2)cn1
# Procedure, shortened: as §1
# tipifarnib = compound: Cn1cncc1[C@@](N)(c1ccc(Cl)cc1)c1ccc2c(c1)c(-c1cccc(Cl)c1)cc(=O)n2C [tipifarnib]
# Procedure, shortened: as §1
# mubritinib = compound: FC(F)(F)c1ccc(/C=C/c2nc(COc3ccc(CCCCn4ccnn4)cc3)co2)cc1 [mubritinib]
# Procedure, shortened: as §1
# [6] = compound: NC(=O)Nc1cc(-c2cccc(F)c2)sc1C(=O)N[C@H]1CCCNC1
# Procedure, shortened: as §1
# [7] = compound: NC(=O)c1cnc(N[C@@H]2CCCC[C@@H]2N)nc1Nc1cccc(-n2nccn2)c1
# Procedure, shortened: as §1
# [8] = compound: NC1(c2ccc(-c3nc4ccn5c(=O)[nH]nc5c4cc3-c3ccccc3)cc2)CCC1
# Procedure, shortened: as §1
# [9] = compound: NCC(=O)Nc1ccc(-n2nc(C(F)(F)F)cc2-c2ccc3c(ccc4ccccc43)c2)cc1
# Procedure, shortened: as §1
# entinostat = compound: Nc1ccccc1NC(=O)c1ccc(CNC(=O)OCc2cccnc2)cc1 [entinostat]
# Procedure, shortened: as §1
# vorinostat = compound: O=C(CCCCCCC(=O)Nc1ccccc1)NO [vorinostat]
# Procedure, shortened: as §1
# citarinostat = compound: O=C(CCCCCCNC(=O)c1cnc(N(c2ccccc2)c2ccccc2Cl)nc1)NO [citarinostat]
# Procedure, shortened: as §1
# silmitasertib = compound: O=C(O)c1ccc2c(c1)nc(Nc1cccc(Cl)c1)c1ccncc12 [silmitasertib]
# Procedure, shortened: as §1
# [10] = compound: O=C1NC(=O)C(c2cnc3ccccn23)=C1c1cn2c3c(cc(F)cc13)CN(C(=O)N1CCCCC1)CC2
# Procedure, shortened: as §1
# [11] = compound: c1cc(OCCN2CCCCC2)cc(-c2n[nH]c3ccc(-c4nnc[nH]4)cc23)c1
# Procedure, shortened: as §1
# Sequence of UniProt P0CG38 (P0CG38 whole entry, looked up): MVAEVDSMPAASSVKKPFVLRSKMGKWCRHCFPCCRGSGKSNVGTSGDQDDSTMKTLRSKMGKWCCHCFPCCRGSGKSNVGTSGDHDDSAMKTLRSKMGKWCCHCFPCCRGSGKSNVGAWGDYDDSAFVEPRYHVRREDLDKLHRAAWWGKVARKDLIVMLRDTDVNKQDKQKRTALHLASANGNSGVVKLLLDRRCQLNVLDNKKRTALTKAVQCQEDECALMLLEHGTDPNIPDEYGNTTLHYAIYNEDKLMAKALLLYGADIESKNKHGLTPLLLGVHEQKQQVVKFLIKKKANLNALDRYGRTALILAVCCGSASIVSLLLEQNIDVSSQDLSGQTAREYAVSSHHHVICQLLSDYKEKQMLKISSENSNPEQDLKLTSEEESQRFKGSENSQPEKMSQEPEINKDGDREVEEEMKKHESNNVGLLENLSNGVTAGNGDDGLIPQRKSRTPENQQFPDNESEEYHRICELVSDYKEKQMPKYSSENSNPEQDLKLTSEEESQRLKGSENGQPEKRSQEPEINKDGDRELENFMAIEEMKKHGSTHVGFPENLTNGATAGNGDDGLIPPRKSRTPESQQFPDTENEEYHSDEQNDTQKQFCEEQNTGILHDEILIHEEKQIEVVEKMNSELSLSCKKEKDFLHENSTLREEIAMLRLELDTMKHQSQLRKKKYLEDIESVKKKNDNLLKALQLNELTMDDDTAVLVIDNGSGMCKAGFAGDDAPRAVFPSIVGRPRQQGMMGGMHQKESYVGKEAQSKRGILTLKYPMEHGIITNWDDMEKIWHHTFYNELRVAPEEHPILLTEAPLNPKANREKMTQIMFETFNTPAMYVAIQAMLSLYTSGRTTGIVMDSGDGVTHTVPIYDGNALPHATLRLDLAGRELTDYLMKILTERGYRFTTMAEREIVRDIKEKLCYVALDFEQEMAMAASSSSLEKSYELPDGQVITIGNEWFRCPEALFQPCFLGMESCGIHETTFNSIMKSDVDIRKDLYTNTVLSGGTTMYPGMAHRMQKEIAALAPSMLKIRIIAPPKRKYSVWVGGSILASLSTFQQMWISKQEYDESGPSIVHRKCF
# Sequence of UniProt O00231 (O00231 whole entry, looked up): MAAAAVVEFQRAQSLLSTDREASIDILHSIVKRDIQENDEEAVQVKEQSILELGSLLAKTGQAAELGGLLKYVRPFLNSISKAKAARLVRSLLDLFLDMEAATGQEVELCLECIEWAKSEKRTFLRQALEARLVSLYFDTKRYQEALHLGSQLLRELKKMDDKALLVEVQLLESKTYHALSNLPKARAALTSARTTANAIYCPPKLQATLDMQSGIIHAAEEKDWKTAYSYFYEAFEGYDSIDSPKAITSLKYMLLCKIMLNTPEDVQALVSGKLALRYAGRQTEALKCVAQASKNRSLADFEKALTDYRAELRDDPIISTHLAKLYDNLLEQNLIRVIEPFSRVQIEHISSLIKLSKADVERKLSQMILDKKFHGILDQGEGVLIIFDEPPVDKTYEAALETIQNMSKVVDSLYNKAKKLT
# Sequence of UniProt Q8NCC3 (Q8NCC3 whole entry, looked up): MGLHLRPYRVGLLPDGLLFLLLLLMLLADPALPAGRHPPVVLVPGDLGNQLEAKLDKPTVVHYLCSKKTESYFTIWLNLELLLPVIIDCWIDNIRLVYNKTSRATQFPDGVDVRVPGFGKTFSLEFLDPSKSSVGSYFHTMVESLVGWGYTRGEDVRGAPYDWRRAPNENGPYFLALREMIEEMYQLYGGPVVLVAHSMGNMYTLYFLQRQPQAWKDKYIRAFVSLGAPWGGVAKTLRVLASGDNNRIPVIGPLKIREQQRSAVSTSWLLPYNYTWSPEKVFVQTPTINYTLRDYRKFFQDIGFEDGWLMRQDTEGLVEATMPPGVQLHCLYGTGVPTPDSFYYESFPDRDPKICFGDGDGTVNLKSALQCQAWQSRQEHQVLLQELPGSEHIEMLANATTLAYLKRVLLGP
# Sequence of UniProt Q9BRP1 (Q9BRP1 whole entry, looked up): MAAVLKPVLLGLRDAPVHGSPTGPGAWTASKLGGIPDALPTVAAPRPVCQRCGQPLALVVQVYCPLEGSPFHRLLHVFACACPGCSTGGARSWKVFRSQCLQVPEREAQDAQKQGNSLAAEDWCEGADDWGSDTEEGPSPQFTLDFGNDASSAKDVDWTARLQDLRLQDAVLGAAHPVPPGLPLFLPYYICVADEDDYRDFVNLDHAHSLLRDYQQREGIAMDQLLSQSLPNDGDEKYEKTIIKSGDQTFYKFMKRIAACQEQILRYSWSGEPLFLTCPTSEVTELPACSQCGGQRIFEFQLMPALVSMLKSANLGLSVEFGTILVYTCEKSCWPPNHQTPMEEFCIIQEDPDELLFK
# Sequence of UniProt Q6GMV3 (Q6GMV3 whole entry, looked up): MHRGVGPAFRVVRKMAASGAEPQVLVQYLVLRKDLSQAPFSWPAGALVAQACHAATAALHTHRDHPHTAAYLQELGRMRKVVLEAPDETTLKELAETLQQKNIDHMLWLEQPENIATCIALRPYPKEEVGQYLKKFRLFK
# Sequence of UniProt Q9Y478 (Q9Y478 whole entry, looked up): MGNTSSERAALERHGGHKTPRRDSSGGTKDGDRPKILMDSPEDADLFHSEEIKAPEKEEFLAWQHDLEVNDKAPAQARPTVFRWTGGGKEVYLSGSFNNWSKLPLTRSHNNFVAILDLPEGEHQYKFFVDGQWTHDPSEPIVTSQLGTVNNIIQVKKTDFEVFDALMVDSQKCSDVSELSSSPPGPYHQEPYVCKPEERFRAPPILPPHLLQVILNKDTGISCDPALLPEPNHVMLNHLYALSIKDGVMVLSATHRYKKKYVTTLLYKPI
# Sequence of UniProt Q9NR12 (Q9NR12 whole entry, looked up): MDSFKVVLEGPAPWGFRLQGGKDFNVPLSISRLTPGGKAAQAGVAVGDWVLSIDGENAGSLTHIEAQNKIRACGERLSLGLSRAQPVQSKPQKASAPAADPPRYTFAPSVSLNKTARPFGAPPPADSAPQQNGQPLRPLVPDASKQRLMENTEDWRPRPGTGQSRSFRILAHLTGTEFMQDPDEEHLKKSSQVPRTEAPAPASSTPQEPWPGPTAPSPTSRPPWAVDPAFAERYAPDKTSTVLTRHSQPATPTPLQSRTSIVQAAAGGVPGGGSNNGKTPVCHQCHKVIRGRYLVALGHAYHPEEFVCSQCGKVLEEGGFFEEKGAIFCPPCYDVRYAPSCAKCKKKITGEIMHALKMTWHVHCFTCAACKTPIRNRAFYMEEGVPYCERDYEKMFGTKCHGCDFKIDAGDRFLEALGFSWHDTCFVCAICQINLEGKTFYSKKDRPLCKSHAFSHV
# Sequence of UniProt P29590 (P29590 whole entry, looked up): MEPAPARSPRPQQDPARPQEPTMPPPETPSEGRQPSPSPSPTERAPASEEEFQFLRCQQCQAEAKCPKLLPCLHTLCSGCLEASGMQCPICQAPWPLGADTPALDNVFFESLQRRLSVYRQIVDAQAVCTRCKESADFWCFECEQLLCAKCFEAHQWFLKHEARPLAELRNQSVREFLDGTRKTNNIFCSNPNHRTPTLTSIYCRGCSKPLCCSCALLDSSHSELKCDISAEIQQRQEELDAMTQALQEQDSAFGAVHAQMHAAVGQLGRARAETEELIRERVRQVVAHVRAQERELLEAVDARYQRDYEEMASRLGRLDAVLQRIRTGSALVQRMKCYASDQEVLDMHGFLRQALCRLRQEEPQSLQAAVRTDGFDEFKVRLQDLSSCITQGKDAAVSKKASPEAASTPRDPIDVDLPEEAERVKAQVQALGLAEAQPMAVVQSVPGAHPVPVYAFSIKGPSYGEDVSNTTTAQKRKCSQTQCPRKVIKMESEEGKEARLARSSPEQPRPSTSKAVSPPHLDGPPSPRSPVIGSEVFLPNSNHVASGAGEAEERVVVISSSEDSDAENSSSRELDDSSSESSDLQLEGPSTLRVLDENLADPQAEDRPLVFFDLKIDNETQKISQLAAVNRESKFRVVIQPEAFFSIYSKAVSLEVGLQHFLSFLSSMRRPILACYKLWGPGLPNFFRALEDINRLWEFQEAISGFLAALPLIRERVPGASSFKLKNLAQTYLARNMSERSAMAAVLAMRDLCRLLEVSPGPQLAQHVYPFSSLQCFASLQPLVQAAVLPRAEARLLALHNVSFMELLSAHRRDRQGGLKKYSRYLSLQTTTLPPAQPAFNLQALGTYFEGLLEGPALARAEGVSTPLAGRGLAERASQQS
# Sequence of UniProt P11216 (P11216 whole entry, looked up): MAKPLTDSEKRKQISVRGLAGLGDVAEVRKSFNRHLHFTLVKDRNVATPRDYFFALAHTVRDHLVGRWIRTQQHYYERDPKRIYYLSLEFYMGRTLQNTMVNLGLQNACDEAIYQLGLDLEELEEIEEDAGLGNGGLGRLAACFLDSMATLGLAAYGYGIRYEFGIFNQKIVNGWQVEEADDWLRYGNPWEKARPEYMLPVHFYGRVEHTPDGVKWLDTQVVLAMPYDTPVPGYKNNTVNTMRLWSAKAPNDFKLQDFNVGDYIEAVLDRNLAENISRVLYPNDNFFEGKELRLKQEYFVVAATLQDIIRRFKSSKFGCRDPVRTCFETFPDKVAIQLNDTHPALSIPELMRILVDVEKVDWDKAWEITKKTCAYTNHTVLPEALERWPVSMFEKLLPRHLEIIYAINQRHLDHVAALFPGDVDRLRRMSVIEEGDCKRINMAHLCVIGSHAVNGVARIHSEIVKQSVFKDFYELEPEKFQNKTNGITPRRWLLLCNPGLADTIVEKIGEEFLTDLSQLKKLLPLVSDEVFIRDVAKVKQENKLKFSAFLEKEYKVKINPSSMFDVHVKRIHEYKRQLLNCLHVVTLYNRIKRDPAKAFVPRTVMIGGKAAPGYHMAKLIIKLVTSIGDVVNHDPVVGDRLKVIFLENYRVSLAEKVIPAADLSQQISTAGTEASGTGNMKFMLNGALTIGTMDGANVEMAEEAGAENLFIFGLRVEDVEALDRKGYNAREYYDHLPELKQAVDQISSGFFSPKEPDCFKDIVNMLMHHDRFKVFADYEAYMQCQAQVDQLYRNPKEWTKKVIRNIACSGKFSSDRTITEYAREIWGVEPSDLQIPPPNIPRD
Target,log2 fold change (bafetinib),log2 fold change [1],log2 fold change (nilotinib),log2 fold change [2],log2 fold change (dasatinib),log2 fold change [3],log2 fold change [4],log2 fold change [5],log2 fold change (tipifarnib),log2 fold change (mubritinib),log2 fold change [6],log2 fold change [7],log2 fold change [8],log2 fold change [9],log2 fold change (entinostat),log2 fold change (vorinostat),log2 fold change (citarinostat),log2 fold change (silmitasertib),log2 fold change [10],log2 fold change [11]
PSMD3 (UniProt O43242),0.129,0.032,0.008,0.089,0.004,-0.012,-0.064,-0.018,0.025,-0.019,-0.027,0.009,-0.032,0.041,-0.02,-0.009,-0.009,0.008,0.014,-0.082
PLD3 (UniProt Q8IV08),-0.308 (active),-0.007,-0.043,0.064,-0.024,-0.03,-0.007,0.013,-0.01,0.035,0.008,-0.005,-0.177,-0.051,0.009,0.022,0.034,0.006,0.024,0.067
PRKAB1 (UniProt Q9Y478),-0.154,0.006,-0.119,-0.162,-0.037,-0.007,0.04,-0.026,0.008,-0.104,-0.015,0.186,-0.015,0.035,0.056,0.063,0.089,0,-0.036,-0.067
POTEI (UniProt P0CG38),-0.052,-0.02,0.046,-0.049,0.087,0.043,-0.005,-0.003,-0.019,0.004,-0.058,0.061,0.139,0.124,-0.004,-0.016,-0.009,-0.03,-0.053,-0.004
PDCD4 (UniProt Q53EL6),0.065,-0.014,0.017,0.025,-0.144,0.144,0.022,0.077,-0.172,0.104,-0.001,0.011,-0.087,-0.064,-0.044,0.042,0.059,0.145,-0.041,0.092
PSMD11 (UniProt O00231),0.15,0.042,0.054,0.068,-0.004,-0.014,-0.074,-0.043,-0.021,-0.054,0.048,0.04,-0.016,0.061,-0.012,0.027,-0.001,-0.028,0.071,-0.092
PLA2G15 (UniProt Q8NCC3),-0.175,0.05,-0.001,-0.025,-0.036,-0.028,0.002,0.09,0.084,-0.05,0.06,-0.042,-0.023,0.001,0.056,0.073,0.279 (active),0.076,-0.074,-0.008
PYGB (UniProt P11216),-0.317 (active),0,-0.358 (active),0.02,-0.042,-0.032,0.026,-0.007,0.035,0.014,0.209,-0.077,-0.018,-0.041,-0.003,0.063,0.033,-0.005,-0.105,-0.105
PSMD13 (UniProt Q9UNM6),0.126,0.003,-0.002,0.082,0.023,-0.018,-0.114,-0.008,0.095,-0.019,-0.049,0.015,-0.044,0.006,-0.018,0.001,-0.017,0.033,0.044,-0.108
PDLIM7 (UniProt Q9NR12),-0.01,0.107,0,-0.078,-0.036,-0.01,0.006,-0.048,-0.091,-0.042,0.003,0.009,0.043,-0.042,0.011,0.082,0.037,-0.017,0.021,-0.026
PTRHD1 (UniProt Q6GMV3),-0.067,0.024,0.08,-0.032,-0.007,-0.061,0.111,0.332 (active),0.028,0.043,-0.02,0.037,-0.009,0.03,0.095,-0.099,0.026,-0.006,-0.065,-0.006
PDCD2L (UniProt Q9BRP1),0.026,0.077,-0.137,0.035,-0.122,-0.062,-0.022,0.015,-0.13,0.018,0.058,1.21 (active),-0.018,-0.101,0.036,0.023,0.06,0,-0.092,-0.001
PITRM1 isoform 2 (UniProt Q5JRX3),-0.052,-0.039,-0.108,0.01,-0.132,-0.088,0.119,-0.004,0.003,0.005,0.116,-0.077,-0.051,-0.061,0.097,0.089,0.104,-0.045,0.05,0.096
PRPF4B (UniProt Q13523),0.188,-0.096,0.153,-0.626 (active),0.081,-0.163,0.005,-0.056,0.117,0.069,-0.057,-0.075,-0.022,-0.065,-0.008,0.025,0.033,0.01,0.055,-0.328 (active)
PRPF3 (UniProt O43395),0.048,0.072,-0.044,-0.201,-0.114,-0.152,-0.149,0.018,-0.011,0.118,0.026,-0.029,-0.099,-0.077,0.064,0.128,0.194,-0.014,-0.063,0
PML (UniProt P29590),-0.078,0.029,-0.035,-0.046,-0.036,-0.037,-0.047,-0.003,0.014,-0.023,0.021,-0.027,-0.029,0.015,-0.002,-0.059,0.019,0.088,0.002,-0.042

# Source: the supplement of paper PMC10849652
